Test results as given in PubChem BioAssay (Tox21).
Values joined by “and” are separate entries in the source; they are usually repeats but may differ in a detail not shown here. Equal entries are not always repeated. Inconclusive results are not listed. Where a call stands in place of a potency, no number is given. Some compounds were tested as several samples or in several runs, with calls that do not always agree. Active and inactive are the calls of the source. Calls follow the shape of the dose curve; as a rule, active = well fitted inhibition curve with a large enough effect in the repeat runs; inconclusive = weak or mixed curves; inactive = no such curve, though single readings can be large or run the other way.

These compounds were tested against Cytochrome P450 2D6 (Homo sapiens) (UniProt P10635) (assay: Cytochrome P450 Family 2 Subfamily D Member 6 (CYP2D6) small molecule antagonists: luciferase reporter qHTS assay (AID 1671196; also: nearly all actives have a fitted effect of over 50% in size)). Conditions: P450-Glo CYP2D6 enzyme assay, luciferin luminescence, 1 h; series mostly up to 115 µM; activity change, negative = inhibition: at the top concentration.
Sequence of Cytochrome P450 2D6 (Homo sapiens) (P10635 whole entry, looked up): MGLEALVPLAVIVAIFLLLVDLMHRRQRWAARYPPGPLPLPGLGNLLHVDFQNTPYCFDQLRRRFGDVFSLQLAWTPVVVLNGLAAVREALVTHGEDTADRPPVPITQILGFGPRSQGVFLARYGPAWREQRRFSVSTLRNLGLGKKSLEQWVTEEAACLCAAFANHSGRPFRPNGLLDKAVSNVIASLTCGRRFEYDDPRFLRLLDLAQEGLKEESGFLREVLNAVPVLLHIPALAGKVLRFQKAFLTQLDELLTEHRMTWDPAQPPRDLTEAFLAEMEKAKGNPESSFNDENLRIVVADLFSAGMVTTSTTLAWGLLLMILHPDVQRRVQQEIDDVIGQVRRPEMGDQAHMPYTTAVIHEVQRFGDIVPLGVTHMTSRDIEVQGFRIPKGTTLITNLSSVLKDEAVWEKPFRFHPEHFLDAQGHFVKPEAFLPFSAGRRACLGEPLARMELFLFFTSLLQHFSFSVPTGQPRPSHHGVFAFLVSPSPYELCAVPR
Text: U.S. Tox21 Program National Center for Advancing Translational Sciences [NCATS] U.S. Environmental Protection Agency [EPA] National Institutes of Environmental Health Sciences [NIEHS] National Toxicology Program [NTP] U.S. Food and Drug Administration [FDA] Tox21 Assay Overview: Cytochrome P450 (CYP) enzymes are membrane-bound hemeproteins that play a key role in metabolism of drugs and xenobiotics. Evaluation of the effect of chemicals on CYP isozymes is useful to minimize the adverse drug reactions and toxicities in drug development process. Tox21 chemicals were tested for their effect on CYP enzyme activities by using P450-Glo (TM) screening systems (Promega Corporation, Madison, WI). These systems provide a luminescent method containing proluciferin substrates and are converted to luciferin products by CYP isozymes. The luciferin products formed are detected with a luciferin detection reagent, and the amount of light produced is proportional to CYP activity. P450-Glo (TM) CYP2D6 screening system (Catalog. No. V9890) was used to detect the compounds that interfere in CYP2D6 activity.
Tox21 Assay Protocol Summary: Two ul of enzyme-substrate mix was dispensed into medium binding white/solid 1536-well plates (Greiner Bio-One North America Inc., Monroe, NC) using a BioRaptr Flying Reagent Dispenser (FRD, Beckman Coulter, Brea, CA). […] The assay plates were incubated at room temperature for 10 min. Then 2 ul of NADPH regeneration solution was added to each well of the assay plates using an FRD and incubated at room temperature for 1 h. The reaction was stopped by adding 4 ul of detection reagent using an FRD and after 20 min incubation at room temperature the luminescence signal was measured using a ViewLux plate reader (Perkin Elmer, Shelton, CT). Data were expressed as relative luminescence units.
Potency is read from the fitted curve at half-maximal effect.

Structure (SMILES)	Potency	activity change, negative = inhibition
c1ccc2scnc2c1	inactive	
O=c1[nH]nnc2ccccc12	inactive	
OC[C@H]1O[C@@](CO)(O[C@H]2O[C@H](CO)[C@@H](O)[C@H](O)[C@H]2O)[C@@H](O)[C@@H]1O	inactive	
Nc1ccccc1[N+](=O)[O-]	inactive	
O=c1[nH]c(=O)n([C@H]2C[C@H](O)[C@@H](CO)O2)cc1Br	inactive	
CCCCCCCC(=O)OC	inactive	
N[C@@H](Cc1cc(I)c(Oc2cc(I)c(O)c(I)c2)c(I)c1)C(=O)O	inactive	
CCCCCCOCCO		3.39% (inactive)
Cc1ccc(N(C)C)cc1	inactive and 35.6 µM (active)	
C/C=C1/CC2C=CC1C2 (stereo not given)	inactive	
Fc1ccc(Br)cc1	inactive	
COc1ccc(NC(C)=O)cc1N	inactive	
CCc1cccc(C)c1N	inactive	
O=S1(=O)CC=CC1	inactive	
CC(=O)CC(=O)Nc1ccccc1C	inactive	
CC1=C(C)S(=O)(=O)CCS1(=O)=O	inactive	
Nc1cc([N+](=O)[O-])ccc1O	inactive	
c1ccc2c(c1)ccc1ccccc12	inactive	
CCCCC(CC)COC(=O)CS (stereo not given)	28.6 µM (active)	
c1ccc(OCCOc2ccccc2)cc1	inactive	

Structure (SMILES)	Potency	activity change, negative = inhibition
CCCCCC/C(C=O)=C\c1ccccc1	inactive	
COc1ccc(Nc2ccccc2)c(C)c1		-2.96% (inactive)
CCCSc1ccc2nc(NC(=O)OC)[nH]c2c1	inactive	
OCCOCCOCCO	inactive	
O=C=NCCCCCCN=C=O		-1.91% (inactive)
CCCCCCCCCCCCCCCO	inactive	
CCOC(=O)NNc1nncc2ccccc12	35.6 µM (active)	
O=C(O)CCCC[C@@H]1SC[C@@H]2NC(=O)N[C@@H]21		0.235% (inactive)
CSCCC=O		-9.19% (inactive)
CC1CCC(C(C)C)C(O)C1 (stereo not given)	inactive	
COc1cc(Cc2cnc(N)nc2N)cc(OC)c1OC		-0.543% [at 53 µM] (inactive)
O=C(O)c1cc(=O)c2c(OCC(O)COc3cccc4oc(C(=O)O)cc(=O)c34)cccc2o1	inactive	
CCC(O)OCCCOC (stereo not given)	inactive	
O=C(O)c1cc(C(=O)O)cc(S(=O)(=O)O)c1	36 µM (active)	
CC(c1cc2ccccc2s1)N(O)C(N)=O (stereo not given)		-10.3% [at 53 µM] (inactive)
O=C(O)CCCCCCCCCCC(=O)O	35.9 µM (active) and 39.9 µM (active)	
O=C(O)c1cc(O)c(O)c(O)c1	inactive	
CC(=O)Nc1ccccc1	inactive	
CCCCCOC(C)=O		-0.704% (inactive)
C=CCOC(=O)c1ccccc1C(=O)OCC=C		-25.5% (inactive)
